In PubChem BioAssay (NCI) one finds growth inhibition data, which are given here for 21 compounds.

A short description of assay [1]: NCI Yeast Anticancer Drug Screen. Data for the rad50 strain (AID 155).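 Note: 0% = growth of vehicle-only cultures of the same strain.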 The note with it: S. cerevisiae rad50 strain growth inhibition; at 50.0 µM; active compounds read high. The method in brief:
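Relative growth inhibition (compound vs vehicle) was measured in yeast with a defined repair-gene alteration.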

Assay [2] is described as follows: NCI Yeast Anticancer Drug Screen. Data for the mec2-1 strain (AID 157). The note with it: S. cerevisiae mec2-1 strain, at 50.0 µM, active compounds read high. Put shortly:
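Yeast mec2-1 mutant treated with compound. Readout: growth inhibition vs vehicle controls.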

The nature of assay [3]: NCI Yeast Anticancer Drug Screen. Data for the sgs1 mgt1 strain (AID 161).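 Note: 0% = growth of cultures given vehicle only.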 The note with it: S. cerevisiae sgs1 mgt1 strain, at 50.0 µM, active compounds read high. Put shortly:
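Genetically altered yeast, compound exposure, growth inhibition relative to vehicle.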

Assay [4] can be described thus: NCI Yeast Anticancer Drug Screen. Data for the cln2 rad14 strain (AID 165).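 Note: 0% = growth equal to vehicle treated cultures.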 The note with it: S. cerevisiae cln2 rad14 strain, at 50.0 µM, active compounds read high. The method in brief: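 cln2 rad14 yeast strain; compound exposure; growth inhibition read vs vehicle controls.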
The nature of assay [5]: NCI Yeast Anticancer Drug Screen. Data for the bub3 strain (AID 167). The conditions noted are these: S. cerevisiae bub3 mutant strain, at 50.0 µM, active compounds read high. The method in brief: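 Screening used yeast with an engineered genetic alteration affecting cell cycle control. Compound-exposed cultures were compared with vehicle cultures, and reduced growth was taken as inhibition.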

A short description of assay [6]: NCI Yeast Anticancer Drug Screen. Data for the mlh1 rad18 strain (AID 175). The note with it: S. cerevisiae mlh1 rad18 strain growth inhibition; at 50.0 µM; active compounds read high. The method in brief: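 Yeast w/ defined DNA-repair lesions; compound exposure; growth vs vehicle controls → % inhibition.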

This is part of a sample that, as a whole, favours compounds with a hit. Of some 79,000 tested, about 15% had one in any assay. Unmarked numbers belong to inactive results. The source made the active and inactive calls. Cut-off read from the data, not from the text of the source: active = growth inhibition above about 70%; inactive = the rest.

In the case of `CC1(C)OC(=O)c2c(cc(N3CCOCC3)oc2=O)O1`, the growth inhibition is 3.35% in assay [1]; -2.9% in assay [2]; 1.35% in assay [3]; 9.55% in assay [4]; 11.1% in assay [5]; -1.25% in assay [6].
With `CCCOC(=O)C(O)Cc1ccccc1` (stereo unspecified), the growth inhibition in assay [1] was -26.9%; in assay [2] it was 18.2%; in assay [3], 5.95%; in assay [4] it was -0.35%; in assay [5], -11.1%; in assay [6], -34.3%.
On to `CC(=O)OCC1C(OC(C)=O)C(OC(C)=O)C(n2cnc3c(N)ncnc32)N1C(C)=O` (stereo unspecified), for which the growth inhibition in assay [1] was 17.1%; in assay [2], 3.75%; in assay [3], 16.3%; in assay [4], 11.4%; in assay [5], 1.5%; in assay [6], 4.35%.
Turning to `Cc1ccnn1CCc1ccc(Cl)cc1Cl`, the growth inhibition was 18.1% in assay [1]; 15.3% in assay [2]; 34.1% in assay [3]; 11.4% in assay [4]; 29.5% in assay [5]; -4.55% in assay [6].
`O=c1[nH]c(=O)c2nnoc2[nH]1`: the growth inhibition was 12.4% in assay [1]; 7.65% in assay [2]; 4.55% in assay [3]; -20.2% in assay [4]; 7.4% in assay [5]; -16.5% in assay [6].
On to `CCCCCC(=O)OC[n+]1ccc2c(C)c3[nH]c4ccc(OC)cc4c3c(C)c2c1`, for which the growth inhibition in assay [1] is 87.8% (active); in assay [2], 91.8% (active); in assay [3] it was 90.2% (active); in assay [4], 89.3% (active); in assay [5], 87.1% (active); in assay [6], 91.5% (active).
On to `CCOc1ccc(NC(=O)C2=C(C)NC(C)=C(C(=O)Nc3ccc(OCC)cc3)C2c2ccccc2)cc1`, for which the growth inhibition in assay [1] is -22.9%; in assay [2] it was -7.4%; in assay [3] it was -20.9%; in assay [4] it was -17.1%; in assay [5], -16.2%; in assay [6], -18.2%.
Turning to `C/C=C(\C)C(C#N)(CCCC)C(=O)OCC` (stereo unspecified), the growth inhibition is 0.3% in assay [1]; -17.2% in assay [2]; -6.35% in assay [3]; -14.7% in assay [4]; -25.4% in assay [5]; -24.2% in assay [6].
Regarding `O=C(Nc1ccc2c(c1)OCO2)O/N=C\c1ccccn1`, the growth inhibition in assay [1] was 9.15%; in assay [2] it was 26.8%; in assay [3], 17.7%; in assay [4], 57.4%; in assay [5], 9.4%; in assay [6], 42.1%.
For `O=C(NC(Nc1ccc(F)c(Cl)c1)(C(F)(F)F)C(F)(F)F)OCc1ccccc1`, the growth inhibition was -1.35% in assay [1]; -1.05% in assay [2]; -23.1% in assay [3]; 3.1% in assay [4]; -5.5% in assay [5]; 24.3% in assay [6].
`CCOC(=O)NC(=S)Nc1cn(C)cc1[N+](=O)[O-]`: the growth inhibition in assay [1] is 3.2%; in assay [2], -5.9%; in assay [3], 8.8%; in assay [4] it was 1.9%; in assay [5], 3.65%; in assay [6], 11.7%.
As for `COC(=O)C1(C)CCCC2(C)C3=CC(O)C4(C(C)C)OC4C3(O)CCC12` (stereo unspecified), the growth inhibition in assay [1] is -9.4%; in assay [2] it was -41.6%; in assay [3], -8.15%; in assay [4], 5.65%; in assay [5], -21.9%; in assay [6], -8.2%.
As to `Oc1cccc2c(NC(=S)Nc3ccccc3)cccc12`, the growth inhibition is 37.2% in assay [1]; 22.8% in assay [2]; 18.2% in assay [3]; 15.5% in assay [4]; 39.5% in assay [5]; 32.9% in assay [6].
As to `CCCCc1ccc(O)c(CN(CC)CC)c1`, the growth inhibition in assay [1] was 10.8%; in assay [2], -8.2%; in assay [3], -11.6%; in assay [4], -23.6%; in assay [5] it was -6.8%; in assay [6], -2.9%.
Take `CCOC(=O)[C@H]1C(CC)=NOC1C` (stereo partly specified): the growth inhibition in assay [1] is 9.95%; in assay [2], 13.2%; in assay [3] it was 2.9%; in assay [4], -27.5%; in assay [5] it was 4.25%; in assay [6] it was 2.4%.
For `Cc1ccc(N=C2N=C(N3CC(C)OC(C)C3)c3ccccc32)cc1` (stereo unspecified), the growth inhibition in assay [1] was -12.9%; in assay [2] it was -22.9%; in assay [3], -15.6%; in assay [4], -7.8%; in assay [5], 0%; in assay [6], -21.4%.
On to `CCCCN(CCO)CC(O)Cn1cnc2c(N)ncnc21` (stereo unspecified), for which the growth inhibition is 17.4% in assay [1]; 13.9% in assay [2]; 8.85% in assay [3]; 0.7% in assay [4]; -5.65% in assay [5]; 21.3% in assay [6].
Take `Cc1ccc(C(=O)OC2C(OC(=O)Nc3ccccc3)OC(COC(=O)c3ccccc3)C2OC(=O)c2ccccc2)cc1` (stereo unspecified): the growth inhibition was 1.95% in assay [1]; 10.1% in assay [2]; 9.45% in assay [3]; 13.8% in assay [4]; -12.4% in assay [5]; 30% in assay [6].
Take `Cn1c(=O)c2c(nc(Cl)n2C)n(C)c1=O`: the growth inhibition in assay [1] was 42.5%; in assay [2], 14.5%; in assay [3] it was -16.1%; in assay [4], -29.3%; in assay [5], -7.65%; in assay [6], 28.9%.
For the compound `Cc1ccccc1-n1c(C)nc2cc(NC(N)=S)ccc2c1=O`, the growth inhibition in assay [1] is -19.1%; in assay [2], -3.05%; in assay [3], 0%; in assay [4], -24.5%; in assay [5], -5.9%; in assay [6], -17.7%.
As for `COc1ccc(/C=C/C(=O)c2ccc(Cl)s2)cc1`, the growth inhibition is -18.2% in assay [1]; -4.75% in assay [2]; -5.8% in assay [3]; -34.3% in assay [4]; 20.4% in assay [5]; -4.5% in assay [6].
